According to PubChem BioAssay AID504847 (National Center for Advancing Translational Sciences (NCATS), 2011):
Screen size: about 400,000 compounds; about 3,700 (0.93%) were called active. Inconclusive results (about 3%) are left out. The sample holds actives, similar compounds and a random draw of the others, so the mix is not that of the screen. Values without a mark were called inactive. Calls come from the whole dose curve; as a rule, active = well fitted inhibition curve with a large enough effect; inconclusive = small, poorly fitted or top-dose-only effect, or another doubt; inactive = no such curve, though single readings can be large or run the other way.

Target: Vitamin D3 receptor (Homo sapiens) (UniProt P11473)
Sequence (P11473 whole entry, looked up): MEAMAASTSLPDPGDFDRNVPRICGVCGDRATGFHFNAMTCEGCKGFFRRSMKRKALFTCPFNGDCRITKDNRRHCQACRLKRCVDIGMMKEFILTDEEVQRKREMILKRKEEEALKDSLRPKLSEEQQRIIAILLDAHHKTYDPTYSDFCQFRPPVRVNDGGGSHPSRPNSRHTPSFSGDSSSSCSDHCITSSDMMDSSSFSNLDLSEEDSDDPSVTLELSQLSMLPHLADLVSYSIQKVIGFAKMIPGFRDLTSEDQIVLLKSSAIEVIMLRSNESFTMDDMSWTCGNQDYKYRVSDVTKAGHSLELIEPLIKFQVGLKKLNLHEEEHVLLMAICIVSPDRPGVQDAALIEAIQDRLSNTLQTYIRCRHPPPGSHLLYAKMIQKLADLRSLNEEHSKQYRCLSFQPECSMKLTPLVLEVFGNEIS
Experiment: Inhibitors of the vitamin D receptor (VDR): qHTS
Conditions: VDR-SRC2-3 peptide fluorescence polarization, 2 h; max response, negative = inhibition: active compounds read low
Summary of the method: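 Fluorescence polarization assay measuring small-molecule disruption of VDR binding to the coregulator peptide SRC2-3. Compounds were pin-transferred (23 nl) into the reagent mix and incubated 2 h at room temperature before reading.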
% is set by controls: 0 for no effect and ±100 for the full control effect; potency is the fitted concentration of half-maximal effect.

Compound | max response, negative = inhibition [%] | Potency
CCOC(=O)c1ccc(CN(Cc2ccccc2)S(=O)(=O)c2ccc(Cl)cc2)cc1 | 9.71 | –
COc1ccc(NC(=O)C2CCCN(S(=O)(=O)c3cccc4nonc34)C2)cc1Cl (stereo not drawn) | -11.1 | –
Cc1ccc(C(=O)COC(=O)C(Cc2c[nH]c3ccccc23)NC(=O)c2ccc(Br)cc2)cc1 (stereo not drawn) | 6.05 | –
O=C1N(Cc2ccccc2)c2ccc(Cl)cc2C1(O)c1c[nH]c2ccccc12 (stereo not drawn) | -7.22 | –
COc1ccc(CC(=O)NCC(=O)N/N=C/c2cc(Br)ccc2OC)cc1 | 13.7 | –
Cc1ccc(-c2cc(C(=O)NC3CCN(Cc4ccccc4)CC3)c3ccccc3n2)cc1 | -7.79 | –
COc1cccc(C(=O)CC(=O)C(=O)Nc2ccc([N+](=O)[O-])cc2C)c1 | -6.66 | –
CCCCNC(=O)c1ccc2c(c1)NC(=O)C(C(C)C)N2 (stereo not drawn) | -3.65 | –
CCC(CC)c1nnc(NC(=O)C2CCN(C(=O)c3ccco3)CC2)s1 | – | 89.1 µM (active)
O=C(Nc1ccccc1Cl)N1CCC(CN2CCCC2)CC1 | 6.62 | –
Oc1c(C=Nc2cccc3nsnc23)ccc2ccccc12 | – | 79.4 µM (active)
NS(=O)(=O)c1ccc(NC2=CC(c3ccc(F)cc3)N(c3ccc(S(N)(=O)=O)cc3)C2=O)cc1 (stereo not drawn) | 21.6 | –
Cc1ccc2nc(CNC(=O)c3ccccc3)[nH]c2c1 | 11.1 | –
Fc1ccc(Nc2nnns2)cc1 | – | 79.4 µM (active)
CCc1cc2c(cc3c(=O)n(CC(=O)NCCc4ccc(OC)c(OC)c4)ncn32)s1 | 14.2 | –
CCOC(=O)c1c(NC(=O)CSc2nnc(CNc3ccc(C)cc3C)o2)sc(C)c1C | -11.8 | –
CCOC(OCC)OCC | -7.21 | –
Cc1ccc(/C=N/NC(=O)CSc2nc3ccccc3o2)cc1 | – | 79.4 µM (active)
CN(C)S(=O)(=O)N1CCC(Oc2cccc(C(=O)NCCCC3CCCC3)c2)CC1 | – | 28.2 µM (active)
COc1ccc(CCC(=O)NCc2ccc3c(c2)CCN3C(=O)c2ccc(F)cc2)cc1 | 1.51 | –
O=C(Cn1c(=O)n(-c2ccc(F)cc2)c(=O)c2sc3ccccc3c21)NC1CCCC1 | 8.11 | –
CCC(=O)Nc1cccc(C(=O)OCc2cc(=O)n3nc(CC)sc3n2)c1 | 7.59 | –
COCCNC(=O)CSc1c(C)cnc2c1c(=O)n(C)c(=O)n2C | 8.06 | –
C=CCOC(=O)C(=C)C | 10.1 | –
C=C1C(=O)C23C(O)C1CCC2[C@]12COC3(O)C(O)C1C(C)(C)CC[C@H]2O (stereo partly drawn) | – | 14.1 µM (active)
O=C(/C=C(O)/C=C/c1ccc(O)cc1)/C=C/c1ccc(O)cc1 | -24.8 | –
Cc1ccc(C)c(NC(=S)NCC(c2cccnc2)N2CCOCC2)c1 (stereo not drawn) | -7.85 | –

Compound | max response, negative = inhibition [%] | Potency
O=c1[nH]c(/C=C/c2cccc(Br)c2)nc2ccccc12 | -10.9 | –
CCN(CCCNC(=O)c1ccc(Sc2ccc(C)cc2)c(NC(C)=O)c1)c1cccc(C)c1 | 9.47 | –
Cc1cc(C(=O)COC(=O)CCCN2C(=O)c3ccccc3C2=O)c(C)n1C | 11.4 | –
Clc1cccc(-c2nc3nc4ccccc4nc3n2Cc2ccco2)c1 | 4.83 | –
CC(=O)Nc1ccc(S(=O)(=O)N2N=NC3C2C2CC4C3(CN(C(=O)OC(C)(C)C)S4(=O)=O)O2)cc1 (stereo not drawn) | -28.4 | –
C#CCN1C(=O)C(O)(CC(=O)c2cc(OC)ccc2OC)c2ccccc21 (stereo not drawn) | -3.89 | –
O=C(NCC1CC1)C1(C(F)(F)F)C/C(=C\CCO)CCCO1 (stereo not drawn) | -6.83 | –
O=c1cnc2cnc(Nc3ccccc3)nc2n1Cc1ccc(F)cc1 | -4.57 | –
CCC1(c2ccccc2)NC(=O)N(CC(=O)c2ccc3c(c2)OCO3)C1=O (stereo not drawn) | 7.42 | –
COCCNC(=S)Nc1cc(S(=O)(=O)N2CCOCC2)ccc1N1CCCCC1 | – | 35.5 µM (active)
CCOC(=O)c1sc(NC(=O)/C=C/c2ccc(C(C)C)cc2)c(C(=O)OCC)c1C | -21.4 | –
CC(=O)Oc1c2c(c3c(c1CC=C(C)C)O[C@@]14C(=CC5CC1C(C)(C)OC4(C/C=C(\C)C(=O)O)C5=O)C3=O)OC(C)(CCC=C(C)C)C=C2 (stereo partly drawn) | – | 3.16 µM (active)
COc1cc(OC)c(C2C=C(C(=O)O)Nc3ncnn32)cc1OC (stereo not drawn) | -29.8 | –
O=C(NCc1ccccc1)c1cc(-c2cccc(Cl)c2)on1 | -16.6 | –
CCN(CC)c1ccc(NC(=O)Cn2nc3c(cc2=O)CCCC3)c(C)c1 | 2.95 | –
CC(Sc1nnc2c(n1)C1CCC2(C)C1(C)C)C(=O)Nc1ccccc1 (stereo not drawn) | -21.5 | –
Cc1ccc(-c2nnc3ccc(SCC(N)=O)nn23)cc1 | -9.24 | –
CCOC(=O)Cc1csc(SCC(=O)Nc2ccc(C)cc2F)n1 | -24.6 | –
CCOc1ccc(NC(=O)CSc2nnc3c(n2)[nH]c2ccc(S(=O)(=O)N4CCOCC4)cc23)cc1 | 3.89 | –
N#Cc1c(N2CCCCC2)nc(N)c2c(N)nc(SCC(=O)O)cc12 | – | 50.1 µM (active)
CCc1ccccc1N1CC(c2nc3ccccc3n2CCCCOc2ccccc2)CC1=O (stereo not drawn) | 13.5 | –
COc1cccc(N2CCN(S(=O)(=O)c3ccc4c(c3)CCCN4C(C)=O)CC2)c1 | 4.58 | –
O=c1c(O)c(Br)ccc2c(Br)c(O)c(O)c(O)c12 | – | 7.94 µM (active)
COc1ccccc1CNC(=O)Cn1nc(C)c2nn(-c3ccc(Cl)cc3)c(C)c2c1=O | 3.2 | –
COc1cc(CNCCSc2nnnn2C)ccc1OCc1ccc(Cl)cc1Cl | 1.83 | –
COc1cc(/C=C2/C(=O)NN(c3ccc(F)cc3)C2=O)cc([N+](=O)[O-])c1O | -24.2 | –
